Measurements taken from PubChem BioAssay (Tox21).
Records with an inconclusive call do not appear. A call without a number means that no potency is given here. Activity calls are given as the source filed them. Unless noted, the call rests on the fitted dose curve; in most records, active means well fitted curve in the direction sought with a large enough effect in the repeat runs; inconclusive means weak or mixed curves; inactive means no such curve, though single readings can be large; an effect the other way counts as inactive or inconclusive.

Key:
[1] = qHTS assay to identify small molecule agonists of the endoplasmic reticulum stress response signaling pathway (AID 1159516; active means well fitted activation curve with a large enough effect in the signal ratio in the repeat runs, not every such curve was filed as active; the % refers to the signal ratio)
Method in brief: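 ER stress element reporter (bla) in HeLa. 1,500 cells/well, overnight attachment; 5 hr compound; 2 hr RT substrate; dual-emission fluorescence.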

[2] = qHTS assay to identify small molecule agonists of the endoplasmic reticulum stress response signaling pathway - cell viability counter screen (AID 1159517; calls by dose curve;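 further: HeLa cells carrying an ER stress response element beta-lactamase reporter; series mostly up to about 61 µM; nearly all actives have a fitted effect of over 50% in size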)
Method in brief: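 Counter-screen wells were identical to the reporter wells. Cells were plated at 1,500 per well and dosed for 5 hr, then read for luminescence 30 min after CellTiter-Glo addition.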

[3] = qHTS assay to identify small molecule antagonists of the retinoid-related orphan receptor gamma (ROR-gamma) signaling pathway - cell viability counter screen (AID 1159520); further: nearly all actives have a fitted effect of over 50% in size
Method in brief: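 Tet-on ROR gamma CHO cells were given compounds for 2 hr, then doxycycline hyclate at 1 uM final, and incubated 16 hr at 37 C. Viability was measured as ATP content by CellTiter-Glo luminescence.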

[4] = qHTS assay to identify small molecule agonists of the AP-1 signaling pathway - cell viability counter screen (AID 1159525; calls by dose curve; further: nearly all actives have a fitted effect of over 55% in size; further: potency means the concentration at half of the fitted maximal effect)
Method in brief: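 AP-1-bla ME-180 cells in Opti-MEM with 0.5% dialyzed FBS, compound exposure 5 h at 37 C in 15-point titration. Viability read in the same wells as ATP content by CellTiter-Glo luminescence, normalised to tetra-n-octylammonium bromide and DMSO controls.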

[5] = qHTS assay to identify small molecule antagonists of the retinoid acid receptor (RAR) signaling pathway - cell viability counter screen (AID 1159551); further: nearly all actives have a fitted effect of over 35% in size; further: potency means the concentration at half of the fitted maximal effect
Method in brief: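 Following overnight attachment, C3RL4 reporter cells received DMSO-dissolved compounds and then retinol (1 uM final). Six hours later at 37 C, ATP content was measured by CellTiter-Glo luminescence.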

[6] = qHTS assay to identify small molecule antagonists of the estrogen related receptor (ERR) signaling pathway - cell viability counter screen (AID 1224818);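 further: series mostly up to about 46 µM; viability measured after 17.5 h of compound exposure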
Method in brief: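 Here, ERR cells are plated at 2,000 cells per well, allowed 6 h to attach, and treated with compounds in DMSO for 17.5 h at 37 C. CellTiter-Fluor is then added and fluorescence read after 30 min.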

[7] = qHTS assay to identify small molecule antagonists of the estrogen related receptor signaling pathway with the pleiotropic PPARgamma coactivator (PGC) cell viability counter screen (AID 1224822;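 further: series mostly up to about 46 µM; viability read after 17.5 h compound exposure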)
Method in brief: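 qHTS format, DMSO compound stocks pin-transferred onto PGC/ERR cells 6 h after plating; 17.5 h exposure at 37 C, then CellTiter-Fluor fluorescence.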

[8] = molecular target: Luciferin 4-monooxygenase (Photinus pyralis) (UniProt P08659); test: qHTS assay to identify small molecule inhibitors of firefly luciferase (AID 1224835); further: nearly all actives have a fitted effect of over 25% in size; further: potency means the concentration at half of the fitted maximal effect
Method in brief: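 Biochemical qHTS: compounds run as interplate titrations against purified firefly enzyme, with D-luciferin and ATP each at its KM concentration. Light output recorded by CCD imaging.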

[9] = molecular target: Nuclear receptor ROR-gamma (Homo sapiens) (UniProt P51449); test: qHTS assay to identify small molecule antagonists of the retinoid-related orphan receptor gamma (ROR-gamma) signaling pathway (AID 1159521; further: nearly all actives have a fitted effect of over 50% in size; further: potency means the concentration at half of the fitted maximal effect)
Method in brief: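 Decreased RORE-driven luciferase luminescence indicates antagonism. Tet-on RORγ CHO cells received compound, then 1 uM final doxycycline 2 h later; signal read after 16 h incubation.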

[10] = qHTS assay to identify small molecule agonists of the RXR signaling pathway - cell viability counter screen (AID 1159529); further: nearly all actives have a fitted effect of over 50% in size; further: potency means the concentration at half of the fitted maximal effect
Method in brief: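 In this parallel viability measure, GeneBLAzer RXR-alpha HEK 293T cells (2% charcoal-stripped FBS) were given a 5 hr preincubation, treated with compounds 16 hr at 37 C, and read by CellTiter-Glo luminescence.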

[11] = qHTS assay to identify small molecule agonists of the constitutive androstane receptor (CAR) signaling pathway - cell viability counter screen (AID 1224836); further: nearly all actives have a fitted effect of over 45% in size; further: potency means the concentration at half of the fitted maximal effect
Method in brief: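 Using CellTiter-Fluor, viability of HepG2 cells harbouring hCAR and CYP2B6-2.2kb was measured following 23 h incubation with a 15-concentration compound series plus PK11195 (0.75 uM final).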

[12] = qHTS assay to identify small molecule agonists of the AP-1 signaling pathway (AID 1159526; calls by dose curve)
[13] = qHTS assay to identify small molecule antagonists of the estrogen related receptor (ERR) signaling pathway from Tox21 library - cell viability counter screen (AID 1224834); further: nearly all actives have a fitted effect of over 30% in size; further: potency means the concentration at half of the fitted maximal effect
Method in brief: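 Viability readout (CellTiter-Fluor fluorescence, 30 min at 37 C) multiplexed with the ERR assay; cells treated 17.5 h at 37 C with compounds delivered in DMSO.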

[14] = qHTS assay to identify small molecule antagonists of the retinoic acid receptor (RAR) signaling pathway (AID 1159552; further: nearly all actives have a fitted effect of over 50% in size; further: potency means the concentration at half of the fitted maximal effect)
Method in brief: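 C3RL4 RARE-luc cells, overnight plating; retinol 1 uM final added right after compound; 6 hr 37 C; luciferase read at 30 min RT.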

[15] = qHTS assay to identify small molecule agonists of the retinoic acid receptor (RAR) signaling pathway (AID 1159553); further: potency means the concentration at half of the fitted maximal effect
Method in brief: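 Cell line C3RL4, RARE luciferase reporter. Treatment: compounds in DMSO, 6 hr, 37 C, 5% CO2, after overnight plating. Detection: luminescence, 30 min RT after reagent.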

[16] = molecular target: Retinoic acid receptor RXR-alpha (Homo sapiens) (UniProt P19793); test: qHTS assay to identify small molecule agonists of the RXR signaling pathway (AID 1159527; calls by dose curve; further: nearly all actives have a fitted effect of over 35% in size)
Method in brief: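 16 hr incubation of compound-treated RXR-alpha-UAS-bla HEK 293T cells (2% charcoal-stripped FBS, 37 C) preceded a 2 hr room-temperature LiveBLAzer FRET substrate step and blue/green fluorescence measurement.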

Retinoic acid receptor RXR-alpha (Homo sapiens), sequence (P19793 whole entry, looked up): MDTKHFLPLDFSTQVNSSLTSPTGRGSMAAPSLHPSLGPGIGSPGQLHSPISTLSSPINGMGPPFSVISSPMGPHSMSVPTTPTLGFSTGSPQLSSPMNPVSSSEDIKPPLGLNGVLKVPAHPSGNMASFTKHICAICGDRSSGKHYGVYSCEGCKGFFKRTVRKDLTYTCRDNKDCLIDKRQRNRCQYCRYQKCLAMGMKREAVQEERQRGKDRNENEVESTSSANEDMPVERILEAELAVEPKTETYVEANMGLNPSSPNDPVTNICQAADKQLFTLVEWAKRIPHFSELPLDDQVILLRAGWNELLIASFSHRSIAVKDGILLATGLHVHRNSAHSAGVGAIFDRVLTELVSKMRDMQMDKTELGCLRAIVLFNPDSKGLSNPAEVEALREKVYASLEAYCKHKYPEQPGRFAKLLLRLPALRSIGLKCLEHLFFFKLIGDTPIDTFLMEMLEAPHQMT
Luciferin 4-monooxygenase (Photinus pyralis), sequence (P08659 whole entry, looked up): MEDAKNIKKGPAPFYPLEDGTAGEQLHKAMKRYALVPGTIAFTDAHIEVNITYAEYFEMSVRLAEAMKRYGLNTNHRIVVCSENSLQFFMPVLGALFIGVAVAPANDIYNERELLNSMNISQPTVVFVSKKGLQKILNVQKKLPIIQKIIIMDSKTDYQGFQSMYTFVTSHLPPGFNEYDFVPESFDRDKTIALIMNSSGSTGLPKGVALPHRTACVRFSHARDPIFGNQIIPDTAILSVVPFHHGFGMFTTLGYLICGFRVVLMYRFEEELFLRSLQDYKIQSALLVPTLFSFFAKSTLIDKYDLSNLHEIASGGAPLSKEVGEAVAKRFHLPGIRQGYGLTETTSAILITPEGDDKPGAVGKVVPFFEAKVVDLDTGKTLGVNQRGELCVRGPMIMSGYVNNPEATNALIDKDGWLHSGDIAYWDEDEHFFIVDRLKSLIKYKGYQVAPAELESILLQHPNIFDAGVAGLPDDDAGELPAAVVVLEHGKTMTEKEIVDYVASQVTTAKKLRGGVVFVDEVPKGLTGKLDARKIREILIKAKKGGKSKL

CCN(CC)CCCN(c1ccccc1)C1Cc2ccccc2C1
Potency [1]: inactive
Potency [2]: inactive
Potency [3]: inactive
Potency [4]: inactive
Potency [5]: inactive
Potency [6]: inactive
Potency [7]: inactive
Potency [8]: inactive

CCCCN(CCCC)CCC(O)c1cc2c(Cl)cc(Cl)cc2c2cc(C(F)(F)F)ccc12 (stereo unspecified)
Potency [1]: inactive
Potency [2]: inactive
Potency [9]: 29.8 µM (active)
Potency [4]: inactive
Potency [10]: 23.9 µM (active)
Potency [5]: inactive
Potency [11]: inactive

O=Cc1ccc(F)cc1
Potency [1]: inactive
Potency [3]: inactive
Potency [9]: inactive
Potency [4]: inactive
Potency [12]: inactive
Potency [10]: inactive
Potency [5]: inactive
Potency [13]: inactive
Potency [8]: inactive
Potency [11]: inactive

O=C(Oc1ccccc1)c1cccc(C(=O)Oc2ccccc2)c1
Potency [1]: inactive
Potency [3]: inactive
Potency [9]: inactive
Potency [4]: inactive
Potency [5]: inactive
Potency [14]: inactive
Potency [15]: 0.456 µM (active)
Potency [6]: inactive
Potency [13]: inactive
Potency [11]: inactive

Oc1ccc(-c2ccc(O)cc2)cc1
Potency [1]: inactive
Potency [3]: inactive
Potency [9]: inactive
Potency [4]: inactive
Potency [12]: inactive
Potency [10]: inactive
Potency [14]: inactive
Potency [15]: inactive
Potency [8]: 40.2 µM (active)
Potency [11]: inactive

CCN(CC)CCOC(=O)C1(C2CCCCC2)CCCCC1
Potency [1]: inactive
Potency [2]: inactive
Potency [10]: 12 µM (active)
Potency [8]: inactive
Potency [11]: inactive

C=C[C@](C)(O)CC[C@@H]1[C@@]2(C)CCCC(C)(C)[C@@H]2CC[C@@]1(C)O
Potency [1]: inactive
Potency [2]: inactive
Potency [4]: 24.5 µM (active)
Potency [10]: 43.6 µM (active)
Potency [5]: 61.1 µM (active)
Potency [13]: 61.1 µM (active)
Potency [8]: inactive
Potency [11]: 61.1 µM (active)

NC(=O)C(=O)N/N=C/c1ccc([N+](=O)[O-])o1
Potency [1]: inactive
Potency [2]: inactive
Potency [9]: inactive
Potency [10]: inactive
Potency [5]: inactive
Potency [13]: inactive
Potency [8]: inactive
Potency [11]: inactive

O=C(O)CC(=O)O
Potency [1]: inactive
Potency [2]: inactive
Potency [3]: inactive
Potency [12]: inactive
Potency [16]: inactive
Potency [10]: inactive
Potency [5]: inactive
Potency [14]: inactive
Potency [15]: inactive
Potency [13]: inactive
Potency [8]: inactive
Potency [11]: inactive

CC(C(O)c1ccccc1)N(C)CCOC(c1ccccc1)c1ccccc1 (stereo unspecified)
Potency [1]: inactive
Potency [2]: inactive
Potency [5]: inactive
Potency [13]: 29.8 µM (active)

O=C1OC(=O)c2cccc3cccc1c23
Potency [1]: inactive
Potency [3]: inactive
Potency [9]: inactive
Potency [4]: inactive
Potency [16]: inactive
Potency [10]: inactive
Potency [5]: inactive
Potency [14]: inactive
Potency [15]: inactive
Potency [13]: inactive
Potency [8]: inactive
Potency [11]: inactive

CC(=O)Oc1ccc(C2(c3ccc(OC(C)=O)cc3)Oc3ccccc3NC2=O)cc1
Potency [1]: inactive
Potency [3]: inactive
Potency [9]: 26.6 µM (active)
Potency [12]: inactive
Potency [10]: inactive
Potency [5]: inactive
Potency [8]: inactive
Potency [11]: inactive

Cc1nc(Nc2ncc(C(=O)Nc3c(C)cccc3Cl)s2)cc(N2CCN(CCO)CC2)n1
Potency [1]: inactive
Potency [2]: inactive
Potency [4]: inactive
Potency [10]: inactive
Potency [5]: inactive
Potency [14]: 16.8 µM (active)
Potency [15]: inactive
Potency [13]: 13.3 µM (active)
Potency [8]: inactive
Potency [11]: 7.5 µM (active)

c1cc2c3c(c1)ccc1cccc(c13)C2
Potency [1]: inactive
Potency [3]: inactive
Potency [9]: inactive
Potency [4]: inactive
Potency [5]: inactive
Potency [14]: inactive
Potency [15]: inactive
Potency [13]: inactive
Potency [11]: inactive

C[C@]12CC[C@H]3C(=CCc4cc(O)ccc43)[C@@H]1CCC2=O
Potency [1]: inactive
Potency [3]: inactive
Potency [9]: inactive
Potency [12]: inactive
Potency [10]: 21.9 µM (active)
Potency [5]: inactive
Potency [14]: inactive
Potency [13]: 54.5 µM (active)
Potency [8]: 35.6 µM (active)
Potency [11]: inactive

O=C(O)Cc1ccc(OCCNC[C@H](O)c2ccccc2)cc1
Potency [1]: inactive
Potency [3]: inactive
Potency [9]: inactive
Potency [4]: inactive
Potency [10]: inactive
Potency [5]: inactive
Potency [14]: inactive
Potency [13]: inactive
Potency [8]: inactive
Potency [11]: inactive

Cc1ccc(N)cc1O
Potency [1]: inactive
Potency [3]: inactive
Potency [9]: inactive
Potency [4]: 38.9 µM (active)
Potency [5]: inactive
Potency [14]: inactive
Potency [15]: 12.2 µM (active)
Potency [6]: inactive
Potency [7]: inactive
Potency [11]: inactive

CCCN(CCc1cccs1)[C@H]1CCc2c(O)cccc2C1
Potency [1]: inactive
Potency [3]: inactive
Potency [9]: inactive
Potency [4]: inactive
Potency [16]: inactive
Potency [5]: inactive
Potency [8]: inactive
Potency [11]: inactive

C[Si](C)(C)Cl
Potency [1]: inactive
Potency [3]: inactive
Potency [9]: inactive
Potency [4]: inactive
Potency [12]: inactive
Potency [16]: inactive
Potency [5]: inactive
Potency [14]: inactive
Potency [15]: inactive
Potency [13]: inactive
Potency [8]: inactive
Potency [11]: inactive
